According to PubChem BioAssay AID1421 (Emory University Molecular Libraries Screening Center, 2008):
Out of some 1,300 compounds screened, about 140 (11%) were called active. The rule behind the calls is not given here. Only a sample is shown. Potency and affinity values are given separately.

Target: Prostaglandin E2 receptor EP2 subtype (Homo sapiens) (UniProt P43116)
Test: EP2 receptor modulators, dose response, cell-based, human EP2, PGE2 EC50 shift (AID 1421)
Conditions: EP2-expressing cells, PGE2 EC50 shift by compound; at 20 µM

Sequence of Prostaglandin E2 receptor EP2 subtype (Homo sapiens) (P43116 whole entry, looked up): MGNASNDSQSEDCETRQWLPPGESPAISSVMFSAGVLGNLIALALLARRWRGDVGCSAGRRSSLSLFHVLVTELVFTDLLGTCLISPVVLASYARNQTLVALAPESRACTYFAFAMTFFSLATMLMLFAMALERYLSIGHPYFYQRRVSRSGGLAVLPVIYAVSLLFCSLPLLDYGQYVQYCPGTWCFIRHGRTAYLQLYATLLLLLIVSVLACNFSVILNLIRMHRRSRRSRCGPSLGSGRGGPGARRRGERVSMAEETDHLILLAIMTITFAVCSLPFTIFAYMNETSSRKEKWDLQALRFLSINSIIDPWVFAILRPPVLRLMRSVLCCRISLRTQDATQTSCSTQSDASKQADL

PGE2 EC50 with compound, inactive:
COC(=O)c1ccccc1NC(=O)C(C)Oc1ccccc1 (configuration not stated) 0.81 nM
c1ccc(Cc2nc3ccccc3n2Cc2ccccc2)cc1 0.31 nM
Cc1cccc(OCc2n[nH]c(=S)n2Cc2ccccc2)c1 0.47 nM
COc1ccc(C(=O)O)cc1NC(=S)NC(=O)c1ccc(-c2ccc(Cl)cc2)o1 462 nM
COCCn1c(SCC(=O)NCCc2ccccc2)nnc1-c1ccco1 0.68 nM
CC(C)n1c2ccccc2c2nnc(SCC(=O)Nc3ccccc3C(=O)O)nc21 1.63 nM
COc1ccc(C(=O)Nc2cc(C)nn2-c2nc3ccccc3[nH]2)c(OC)c1 0.24 nM
Cc1cc(C)n(-c2cc(-c3ccccc3)nc(C)n2)n1 0.22 nM
Cc1oc(-c2ccccc2)cc1C(=O)Nc1cccc(/C=C\C(=O)O)c1
c1cncc(-c2nc(N3CCOCC3)c3c4c(sc3n2)CCC4)c1 0.72 nM
Cc1ccc(C2CC(c3cccs3)=NN2C(=O)c2ccc(Br)o2)cc1 (configuration not stated) 0.31 nM
Cc1ccc(Cl)cc1NC(=S)N(Cc1ccco1)C(C)c1cccs1 (configuration not stated) 0.26 nM
Cc1ccccc1NC(=S)N(Cc1ccco1)C(C)c1cccs1 (configuration not stated) 0.4 nM
O=C(NCc1ccco1)c1ccc(=O)[nH]n1 0.48 nM
C/C(CCc1oc2ccccc2c1-c1ccc(C)o1)=N/O 0.47 nM
Cc1ccc(-c2cc3nn(-c4ccccc4)c(N)c3c(=O)o2)cc1 1.29 nM
Cc1ccc(N=Nc2c(N)[nH]n3c(=O)c4c(nc23)CCCC4)cc1 3.42 nM
O=C(O)COc1ccc2occ(C(=O)c3ccccc3)c2c1 0.37 nM
CCOc1nc(C)cc(C)c1S(=O)(=O)c1ccc(Cl)cc1 0.21 nM
CC(/C=C1\SC(=S)N(C(C(=O)O)C(C)C)C1=O)=C\c1ccccc1 (configuration not stated) 1.95 nM
COc1ccccc1CNC(=O)C1(c2ccc(Cl)cc2)CC1 0.43 nM
CCCCc1nc(N2CCOCC2)c(C#N)c2c1CCCC2 0.37 nM
CCC(=O)N1CCN(c2nc(-c3ccccc3)c3c(c2C#N)CCCC3)CC1 0.31 nM
CCOc1ccc(OCC)c(NC(=O)CN2CCN(c3cc(C)ccc3C)CC2)c1 0.45 nM
Cc1occc1-c1nnc(SCC(=O)Nc2ccccc2N2CCCCC2)n1C 1.17 nM
O=C(CNCc1ccccc1Cl)Nc1ccccc1N1CCCCC1 0.81 nM
O=C(Cc1c(F)cccc1Cl)Nc1ccccc1N1CCCCC1 0.53 nM
CC(C)(C)N(Cc1ccccc1)C(=O)c1ccc(Br)o1 0.51 nM
COC(=O)NC1(C(F)(F)F)C(=O)NC(C)=C1C(=O)OC (configuration not stated) 0.72 nM
CCOC(=O)C1=C(C)N(C)C(C)=C(C(=O)OCC)C1c1ccccc1 0.51 nM
CCOC(=O)N1CCC(=C2c3ccc(Cl)cc3CCc3cccnc32)CC1 0.38 nM
CC1CCN(c2nc(-c3ccncc3)nc3ccccc23)CC1 0.52 nM
Cc1nnc(SCC(=O)N2c3ccccc3C(C)(c3ccccc3)CC2(C)C)s1 (configuration not stated) 0.37 nM
O=C(c1ccc(Cl)cc1)c1oc2ccccc2c1CS(=O)c1ccc(Cl)cc1 (configuration not stated) 0.25 nM
O=C(COc1cccc2ccccc12)N1c2ccccc2CCc2ccccc21 0.35 nM
Clc1ccc(Cl)c(-c2ccc(/C=N/c3ncn[nH]3)o2)c1 2.61 nM
COc1ccccc1N(C(=O)NCc1ccccc1)C1=NCC(C)S1 (configuration not stated) 0.21 nM
CCn1c2ccc(OC)cc2c2nc3ccccc3nc21 0.85 nM
O=c1cc(N2CCCCC2)c(-c2ccccc2)nn1Cc1ccccc1Cl 0.4 nM
CC1=CC2C(C(C)C)CCC(C)(O)C2CC1 (configuration not stated) 0.83 nM
O=C(NCc1ccco1)C(c1cccs1)N(C(=O)Cc1cccs1)c1ccccc1 (configuration not stated) 0.44 nM
c1ccc(-c2noc(-c3cccc4ccccc34)n2)cc1 0.52 nM
c1ccc(-c2noc(-c3ccccc3-c3ccccc3)n2)cc1 0.5 nM
COc1ccc(CCN(Cc2nc(-c3ccccc3)no2)Cc2nc(-c3ccccc3)no2)cc1OC 0.49 nM
COc1cc(-c2noc(-c3cccc(Cl)c3)n2)cc(OC)c1OC 0.47 nM
COc1ccc(-c2noc(-c3ccccc3-c3ccccc3)n2)cc1OC 0.17 nM
Cc1ccc(-c2csc3ncnc(N4CCc5ccccc5C4)c23)cc1 0.42 nM
Cc1ccc(-c2nn3c(C)nnc3s2)cc1NCc1c(F)cccc1Cl 0.97 nM
CC(C)Sc1nc2sc3c(c2c2nnc(SCC(=O)NCc4ccco4)n12)CCCC3 0.83 nM
Cc1sc2ncnc(Sc3ccccc3C(=O)O)c2c1C 3.01 nM
COc1cccc(-c2nc(N3CC(C)CC(C)C3)c3ccccc3n2)c1O (configuration not stated) 0.13 nM
CCSc1nc2c(c(=O)[nH]c(=O)n2C)n1Cc1ccc(Cl)cc1 0.83 nM
C=CCOc1ccccc1CNc1cccc(F)c1 0.37 nM
CCOc1cccc(CNc2ccc(O)cc2)c1OCc1ccccc1Cl 0.8 nM
Cc1cc(SC(C)C(=O)O)nc2ccccc12 (configuration not stated) 1.16 nM
O=C(CSc1ncnc2c1oc1ccccc12)Nc1ccccc1F 1.24 nM
O=[N+]([O-])c1ccc(Cl)c2c1C1C=CCC1C(c1ccccn1)N2 (configuration not stated) 0.53 nM
CC(=O)N(c1cccc(Br)c1)C1C=CS(=O)(=O)C1 (configuration not stated) 0.92 nM
Cc1nnc(SCC(=O)NC2CCCCC2)n1C1CCCCC1 0.89 nM
CC(NC(c1ccccc1)c1ccccc1)C(=O)N1CCCc2ccccc21 (configuration not stated) 0.36 nM
O=C(COc1ccccc1)Nc1cc(C(F)(F)F)ccc1N1CCCC1 0.31 nM
Cc1ccc(C(=O)O)cc1NC(=S)NC(=O)c1ccc(-c2ccccc2)cc1 1.3 nM
